Experimental data reported in PubChem BioAssay.
The source made the active and inactive calls.

Tests used:
[1] = optical density shifts of acrAB sulA E. coli – strain DRC41, OD650, 48 h, E. coli filamentation inducer project, primary screen (AID 1152); details: higher = more signal, called active from +8 up or from −8 down;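 further: E. coli MC1000 strain DRC41 lacking acrAB efflux pump and sulA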
[2] = probe aLefty1 binding on compound microarray – biochemical, small-molecule microarray, 635/667 nm fluorescence, primary screen (AID 1153); details: higher = more signal;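 further: score merges spot fluorescence with signal-to-noise ratio from the scanned slide images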
[3] = plasmodial surface anion channel blockers, osmotic lysis – cell-based, P. falciparum Indochina, OD700, 1 h, primary screen (AID 1154); details: P. falciparum Indochina infected RBC osmotic lysis, higher = more signal, called active from +8 up or from −8 down
[4] = plasmodial surface anion channel blockers, osmotic lysis – cell-based, P. falciparum Indochina, OD700, 2 h, primary screen (AID 1155);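 further: lysis reports solute entry through the parasite surface anion channel PSAC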; details: P. falciparum Indochina infected erythrocytes, higher = more signal, called active from +8 up or from −8 down
[5] = changes in parasitized red cell lysis, either direction – P. falciparum Indochina, OD700, 3 h, PSAC antagonist project, primary screen (AID 1156); details: P. falciparum-infected erythrocytes, osmotic lysis, higher = more signal, called active from +8 up or from −8 down
[6] = plasmodial surface anion channel blockers, osmotic lysis – cell-based, P. falciparum Indochina, OD700, 18 h, primary screen (AID 1157); details: P. falciparum Indochina infected erythrocytes, osmotic lysis OD700, 18 h; higher = more signal, called active from +8 up or from −8 down
[7] = S6 kinase pathway phospho-S6 level changes – cell-based, A549, cytoblot, luminescence, serum-stimulated, primary screen (AID 1158); details: 5 h, higher = more signal;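 further: serum-stimulated A549 lung adenocarcinoma cells; signal is phosphorylated S6 detected by cytoblot immunostaining with HRP secondary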
[8] = biological target: NADPH oxidase 2 (Homo sapiens) (UniProt P04839); assay: compounds shifting NOX2 Amplex Red fluorescence – cell-based, HEK293-NOX2, PMA-stimulated, NOX inhibitor project, primary screen (AID 1159); details: 45 min, higher = more signal, called active from +8 up or from −8 down; further: test concentration not given here
Sequence of NADPH oxidase 2 (Homo sapiens) (P04839 whole entry, looked up): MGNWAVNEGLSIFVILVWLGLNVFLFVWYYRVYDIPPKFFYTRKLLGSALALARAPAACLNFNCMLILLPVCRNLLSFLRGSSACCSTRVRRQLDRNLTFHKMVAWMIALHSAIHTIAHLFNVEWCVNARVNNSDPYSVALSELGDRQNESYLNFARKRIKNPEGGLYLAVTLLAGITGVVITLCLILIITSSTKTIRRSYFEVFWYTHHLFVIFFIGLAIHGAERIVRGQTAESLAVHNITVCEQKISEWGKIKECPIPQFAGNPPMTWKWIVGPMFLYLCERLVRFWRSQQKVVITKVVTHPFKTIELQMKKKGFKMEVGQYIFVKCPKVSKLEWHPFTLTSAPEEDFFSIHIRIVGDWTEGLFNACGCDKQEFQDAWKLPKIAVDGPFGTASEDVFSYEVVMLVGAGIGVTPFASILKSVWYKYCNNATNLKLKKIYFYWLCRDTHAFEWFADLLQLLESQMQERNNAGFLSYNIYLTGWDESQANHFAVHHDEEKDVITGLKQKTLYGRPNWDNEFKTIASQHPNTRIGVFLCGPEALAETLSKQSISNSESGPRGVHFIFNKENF

[9] = biological target: NADPH oxidase 4 (Homo sapiens) (UniProt Q9NPH5); assay: compounds shifting NOX4 Amplex Red fluorescence – cell-based, HEK293-NOX4, tetracycline-induced, NOX inhibitor project, primary screen (AID 1160); details: HEK293-NOX4, Amplex Red H2O2 fluorescence, 45 min; higher = more signal, called active from +8 up or from −8 down
Sequence of NADPH oxidase 4 (Homo sapiens) (Q9NPH5 whole entry, looked up): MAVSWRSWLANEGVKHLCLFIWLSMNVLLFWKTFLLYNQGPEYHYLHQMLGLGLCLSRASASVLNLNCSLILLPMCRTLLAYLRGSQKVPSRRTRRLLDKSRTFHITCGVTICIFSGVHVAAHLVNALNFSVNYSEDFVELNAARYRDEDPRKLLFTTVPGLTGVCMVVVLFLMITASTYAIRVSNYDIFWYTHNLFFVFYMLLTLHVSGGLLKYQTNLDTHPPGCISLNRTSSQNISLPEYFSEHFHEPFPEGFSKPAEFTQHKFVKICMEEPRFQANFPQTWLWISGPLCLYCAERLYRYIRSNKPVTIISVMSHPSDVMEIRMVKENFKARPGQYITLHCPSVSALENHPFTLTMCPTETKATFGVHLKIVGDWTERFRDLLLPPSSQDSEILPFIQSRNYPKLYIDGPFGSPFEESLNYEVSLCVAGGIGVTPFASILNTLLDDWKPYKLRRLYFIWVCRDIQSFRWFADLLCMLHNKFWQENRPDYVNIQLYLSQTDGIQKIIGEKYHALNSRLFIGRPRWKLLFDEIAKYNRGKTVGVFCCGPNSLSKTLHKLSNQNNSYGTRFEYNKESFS

[10] = biological target: NADPH oxidase 5 (Homo sapiens) (UniProt Q96PH1); assay: compounds shifting NOX5 Amplex Red fluorescence – cell-based, HEK293-NOX5, NOX inhibitor project, primary screen (AID 1161); details: HEK293-NOX5, ionomycin, 45 min, higher = more signal
Sequence of NADPH oxidase 5 (Homo sapiens) (Q96PH1 whole entry, looked up): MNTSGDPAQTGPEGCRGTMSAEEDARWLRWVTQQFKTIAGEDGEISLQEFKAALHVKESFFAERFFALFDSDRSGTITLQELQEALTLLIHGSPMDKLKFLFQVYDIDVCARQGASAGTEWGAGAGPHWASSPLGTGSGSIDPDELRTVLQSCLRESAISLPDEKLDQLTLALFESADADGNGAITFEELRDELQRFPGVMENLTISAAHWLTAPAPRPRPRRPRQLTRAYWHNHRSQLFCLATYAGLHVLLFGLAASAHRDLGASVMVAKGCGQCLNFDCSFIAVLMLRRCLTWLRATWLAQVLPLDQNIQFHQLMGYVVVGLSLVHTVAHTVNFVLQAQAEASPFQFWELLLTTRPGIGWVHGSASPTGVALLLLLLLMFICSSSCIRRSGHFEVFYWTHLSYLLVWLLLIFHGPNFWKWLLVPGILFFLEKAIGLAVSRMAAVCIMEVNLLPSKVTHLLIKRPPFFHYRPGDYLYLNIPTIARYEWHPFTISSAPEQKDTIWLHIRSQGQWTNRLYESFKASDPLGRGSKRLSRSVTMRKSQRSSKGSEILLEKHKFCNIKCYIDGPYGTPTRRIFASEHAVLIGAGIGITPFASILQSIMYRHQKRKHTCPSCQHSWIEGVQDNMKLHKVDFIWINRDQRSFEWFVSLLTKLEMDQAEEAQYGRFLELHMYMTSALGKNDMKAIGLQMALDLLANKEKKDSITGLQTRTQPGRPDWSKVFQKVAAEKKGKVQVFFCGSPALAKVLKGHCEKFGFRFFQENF

[11] = compound effects on lung adenocarcinoma cell viability – A549, calcein-AM fluorescence, 48 h, basal, profiling panel (AID 1162); details: higher = more signal; further: test concentration not given here
[12] = compound effects on differentiated 3T3-L1 adipocyte viability – cell-based, 3T3-L1 adipocytes, calcein-AM fluorescence, 48 h, basal, profiling panel (AID 1163); details: 3T3-L1 adipocytes viability, higher = more signal; further: test concentration not given here
[13] = compound effects on hepatocellular carcinoma cell viability – HepG2, calcein-AM fluorescence, 48 h, basal, profiling panel (AID 1164); details: higher = more signal; further: test concentration not given here
[14] = compound effects on multiple myeloma cell viability – MM1S, calcein-AM fluorescence, 48 h, basal, profiling panel (AID 1165); details: higher = more signal;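 further: viability of MM1S multiple myeloma cells under basal unstimulated conditions; test concentration not given here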
[15] = calcein-AM signal in unstimulated myeloma cells – cell-based, calcein-AM fluorescence, 48 h, PK04 Diversity Set, profiling panel (AID 1166); details: RPMI8226 myeloma viability, higher = more signal;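 further: cells grown under basal conditions without added stimulus; test concentration not given here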
[16] = JC-1 mitochondrial signal, unstimulated HepG2 cells – cell-based, JC-1 fluorescence, 24 h, 100 nL compound, profiling panel (AID 1167); details: HepG2 mitochondrial potential, higher = more signal; further: test concentration not given here
[17] = JC-1 mitochondrial signal, unstimulated adipocytes – cell-based, JC-1 fluorescence, 3T3-L1 adipocytes, 24 h, 100 nL compound, profiling panel (AID 1168); details: JC-1 mitochondrial fluorescence, higher = more signal, called active from +8 up or from −8 down; further: test concentration not given here
[18] = JC-1 mitochondrial signal, unstimulated myeloma cells – cell-based, JC-1 fluorescence, RPMI8226, 24 h, 100 nL compound, profiling panel (AID 1169); details: JC-1 mitochondrial potential fluorescence, higher = more signal; further: test concentration not given here
[19] = JC-1 mitochondrial signal, unstimulated MM1S myeloma – cell-based, JC-1 fluorescence, 24 h, 100 nL compound, profiling panel (AID 1170); details: MM1S mitochondrial potential, higher = more signal; further: test concentration not given here
[20] = resazurin metabolic signal in A549 cells – cell-based, resazurin fluorescence, 24 h, PK04 Diversity Set, profiling panel (AID 1171); details: A549 viability, higher = more signal, called active from +8 up or from −8 down; further: test concentration not given here

SMILES | z-score [1] | composite z-score [2] | z-score [3] | z-score [4] | z-score [5] | z-score [6] | z-score [7] | z-score [8] | z-score [9] | z-score [10] | z-score [11] | z-score [12] | z-score [13] | z-score [14] | z-score [15] | z-score [16] | z-score [17] | z-score [18] | z-score [19] | z-score [20]
CCCCN1CC=CC23O[C@@H]4C=CCOC(=O)[C@@H]4[C@H]2C(=O)N(C(CO)C(C)C)[C@@H]3C1=O (stereo not given in full) | -0.62 (inactive) | -0.0697 | 1.16 (inactive) | 0.574 (inactive) | 1.06 (inactive) | 0.407 (inactive) | -0.272 | 0.835 (inactive) | 0.17 (inactive) | 1.88 | -0.503 | -1.13 | -0.803 | 0.543 | -0.42 | -0.528 | -0.713 (inactive) | 0.184 | -0.071 | -0.519 (inactive)
[N-]=[N+]=NCc1ccccc1C[C@]1(C(=O)N2CCCCC2)N=C(c2ccc(OCCCO)cc2)O[C@H]1c1ccccc1 | 0.74 (inactive) | 0.118 | 20.4 (active) | 5.49 (inactive) | 3.48 (inactive) | 2.04 (inactive) | 1.38 | -1.16 (inactive) | -0.0602 (inactive) | -0.924 | -0.888 | 0.252 | -0.923 | -2.59 | -4.27 | 0.117 | 0.845 (inactive) | -1.14 | -2.38 | -0.136 (inactive)
[N-]=[N+]=NCc1ccccc1C[C@@]1(C(=O)O)N=C(c2ccc(OCCCO)cc2)O[C@@H]1c1ccccc1CN=[N+]=[N-] | 0.583 (inactive) | 0.313 | 22.1 (active) | 4.92 (inactive) | -0.995 (inactive) | -0.336 (inactive) | 1.03 | 0.887 (inactive) | 1.54 (inactive) | 2.03 | 0.737 | 0.2 | 0.0664 | -0.274 | -2.21 | -0.168 | -0.186 (inactive) | -0.477 | -0.824 | 0.855 (inactive)
COc1ccc(CC[C@H](O)c2cccc(OCC(=O)OC(C)(C)C)c2)cc1 | -0.636 (inactive) | 0.163 | 22.8 (active) | 6.97 (inactive) | 0.597 (inactive) | 0.794 (inactive) | 0.118 | -2.52 (inactive) | -0.941 (inactive) | -4.03 | -1.42 | 0.71 | -2.12 | -2.52 | -1.31 | -2.71 | 1.69 (inactive) | -0.84 | -0.835 | 0.41 (inactive)
COC(=O)[C@]1(CO)N=C(c2ccc(OCCCO)cc2)O[C@@H]1c1ccccc1CN=[N+]=[N-] | 0.699 (inactive) | -0.0626 | 7.47 (inactive) | 0.731 (inactive) | 1.34 (inactive) | 0.497 (inactive) | -0.405 | -0.259 (inactive) | -0.0289 (inactive) | 0.234 | 0.0394 | 0.131 | 0.422 | 0.28 | 0.0032 | -0.253 | 0.039 (inactive) | 0.00663 | 0.0223 | -0.49 (inactive)
Cc1ccccc1C(O)C1C=CC2C(=O)N(c3ccccc3)C(=O)C2N1Nc1ccccc1F (stereo not given) | -1.37 (inactive) | 0.649 | 10.8 (active) | 2.28 (inactive) | 0.39 (inactive) | 1.1 (inactive) | -1.16 | -2.02 (inactive) | -5.43 (inactive) | -3.71 | 0.569 | -0.522 | -0.157 | -0.584 | -0.666 | -2.82 | -1.49 (inactive) | -0.0566 | 0.368 | -0.425 (inactive)
CCOC(=O)C1=CC[C@@H](c2ccccc2Cl)N(S(=O)(=O)c2ccc(C)cc2)[C@H]1c1cccc(OC)c1 | -1.44 (inactive) | 0.0082 | 1.23 (inactive) | 1.16 (inactive) | 0.106 (inactive) | 0.362 (inactive) | -0.401 | 0.78 (inactive) | 0.238 (inactive) | 0.113 | -0.698 | -1.56 | -0.467 | -0.744 | 0.688 | 0.405 | -1.39 (inactive) | 0.702 | -0.539 | 0.219 (inactive)
CCCC[C@@H]1C[C@H]1[C@@H](NC(=O)Cc1ccccc1)c1ccc(Cl)cc1 | -1.71 (inactive) | 0.509 | 1.15 (inactive) | 1.03 (inactive) | 2.18 (inactive) | 1.53 (inactive) | -1.06 | -0.795 (inactive) | -0.195 (inactive) | 1.88 | -1.07 | -0.669 | -1.9 | -3.46 | -4.66 | -4.92 | -1.27 (inactive) | -0.906 | -2.89 | 3.48 (inactive)
C#CCN(C/C=C/c1ccccc1)[C@H](CO[Si](C)(C)C(C)(C)C)c1ccccc1 | -0.78 (inactive) | -0.346 | 0.829 (inactive) | 0.984 (inactive) | 1.05 (inactive) | -0.161 (inactive) | -0.0623 | 1.64 (inactive) | 0.447 (inactive) | -0.419 | -0.909 | -0.0156 | -0.676 | -0.848 | -2.58 | -2.55 | 0.155 (inactive) | -0.352 | 0.653 | 0.403 (inactive)
